Source: PubChem
Sampled rows, rich in hits. Any-hit rate of the full collection: about 0.9%.
PPARg SRC3 recr = PPARgamma-driven SRC-3 recruitment agonism | P37231 | biochemical PPARgamma/SRC-3 coactivator recruitment assay | 200,000 compounds, 0.26% hits | activation, % at 8 µM; in the data active means activation above about 23%;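 further: 0% = DMSO and 100% = reference agonist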
Target sequence (P37231 whole entry, looked up): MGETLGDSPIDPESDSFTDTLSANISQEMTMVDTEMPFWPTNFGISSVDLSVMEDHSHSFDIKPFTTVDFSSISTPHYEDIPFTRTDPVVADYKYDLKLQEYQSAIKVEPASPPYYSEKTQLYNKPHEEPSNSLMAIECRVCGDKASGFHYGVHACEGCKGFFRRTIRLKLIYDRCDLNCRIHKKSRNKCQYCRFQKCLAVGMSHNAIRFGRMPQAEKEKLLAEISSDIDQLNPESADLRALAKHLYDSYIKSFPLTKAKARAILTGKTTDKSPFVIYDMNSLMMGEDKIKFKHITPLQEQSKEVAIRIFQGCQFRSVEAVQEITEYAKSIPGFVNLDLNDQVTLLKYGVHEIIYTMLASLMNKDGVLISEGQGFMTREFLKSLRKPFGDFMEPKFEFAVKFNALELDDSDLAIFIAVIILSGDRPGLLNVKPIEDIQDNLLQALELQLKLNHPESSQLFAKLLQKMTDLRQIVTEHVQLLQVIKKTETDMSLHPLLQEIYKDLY
SRC1 TRFRET art = TR-FRET artefact, counter-screen to PPARgamma/SRC-1 agonist assay; TR-FRET detection artefact counter-screen, emission ratio; stronger effect = higher value; 99,000 compounds, 0.34% hits; TR-FRET ratio at 8 µM; AID 1051; in the data active means TR-FRET ratio above about 2300
PPARg SRC-2 ag = PPARgamma-driven SRC-2 recruitment agonism; P37231; PPARgamma LBD-SRC-2 recruitment, biochemical; activation, % at 8 µM; 200,000 compounds, 0.34% hits;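 further: 0% = vehicle and 100% = reference agonist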
SRC3 TRFRET art = TR-FRET artefact, counter-screen to PPARgamma/SRC-3 agonist assay | TR-FRET ratio at 8 µM | PPARgamma/SRC-3 format; stronger effect = higher value | 99,000 compounds, 0.39% hits; in the data active means TR-FRET ratio above about 2000
PPARg SRC1 recr = agonists of human PPARgamma SRC-1 coactivator recruitment. P37231. PPARgamma-SRC-1 coactivator recruitment biochemical assay. activation, % at 8 µM. 200,000 compounds, 0.41% hits. AID 631; in the data active means activation above about 19%;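 further: 0% = DMSO and 100% = reference agonist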
SRC2 TRFRET art = flags TR-FRET format artefacts in PPARgamma SRC-2 recruitment agonist screen; 200,000 compounds, 0.4% hits; TR-FRET artefact counter-screen; stronger effect = higher value; TR-FRET ratio at 8 µM; in the data active means TR-FRET ratio above about 2000
PPARg SRC2 ag = confirmation of agonists of SRC-2 recruitment by human PPARgamma | biochemical SRC-2 recruitment by PPARgamma | activation, % at 8 µM | shares compounds with PPARg SRC3 recr | 790 compounds, 52% hits;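 further: 0% = vehicle alone and 100% = reference agonist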
PPARg SRC1 conf = confirmation of agonists of SRC-1 recruitment by human PPARgamma; shares compounds with PPARg SRC3 recr; PPARgamma–SRC-1 coactivator recruitment biochemical assay; 790 compounds, 43% hits; AID 1300; activation, % at 8 µM; in the data active means activation above about 20%;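 further: 0% = vehicle wells and 100% = reference agonist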
PPARg SRC3 conf = confirmation of agonists of SRC-3 recruitment by human PPARgamma | biochemical PPARgamma-SRC-3 coactivator recruitment, agonist mode | shares compounds with PPARg SRC3 recr | 790 compounds, 29% hits | activation, % at 8 µM; in the data active means activation above about 24%;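 further: 0% = vehicle wells and 100% = reference agonist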
* = called active by the depositor; x = no result shown. Unless noted, no stated cut-off is given here; in the data, active means activation above about 22%; inactive means the rest.

SMILES	PPARg SRC3 recr	SRC1 TRFRET art	PPARg SRC-2 ag	SRC3 TRFRET art	PPARg SRC1 recr	SRC2 TRFRET art	PPARg SRC2 ag	PPARg SRC1 conf	PPARg SRC3 conf
O=C(CSc1nnc(COc2cccc3cccnc23)o1)N1CCc2ccccc21	14.0	x	-0.5	x	19.9*	1448	5.4	2.5	6.7
CC(C)c1ccc(C2CC(c3ccc(Br)cc3)=NN2C(N)=S)cc1 (stereo not drawn)	7.9	2207	6.5	1878	5.9	1708	x	x	x
CC(=O)Oc1c(/C=C(\C#N)C(N)=O)[nH]c2ccccc12	10.4	1870	22.4*	1629	20.7*	1474	22.3*	12.2	12.9
Cc1cc(NC(=O)COc2ccc3oc4ccccc4c3c2)no1	11.2	x	20.5	x	26.6*	1701	12.2	13.0	7.1
CCc1cc2ccc(C)cc2nc1SCC(=O)Nc1cc(C)on1	1.4	1621	-2.1	1470	-1.8	1591	x	x	x
CC(C)c1nc2sc3c(=O)[nH]c(=S)[nH]c3c2c2c1CCC2	18.0	2489*	32.9*	2640*	23.9*	2507*	23.3*	15.2	13.9
CCn1c(=O)cc(SCC(=O)N2CCN(c3ccccc3F)CC2)c2ccccc21	33.6*	x	42.2*	x	29.8*	2381*	36.4*	22.8*	24.2*
O=C(CN1C(=O)c2ccccc2S1(=O)=O)Nc1ccccc1	-5.3	x	-6.7	x	-6.4	1472	x	x	x
O=C(CNC1CCCC1)Nc1ccc(N2CCCCCC2)cc1	6.2	1797	8.3	1650	20.5*	1860	0.6	0.5	1.5
N#Cc1c(-c2ccc(F)cc2)ccnc1N1CCOCC1	6.9	2095	9.1	1590	4.3	1625	x	x	x
CC(=O)N1N=C(c2ccc(C)o2)CC1c1ccc(Br)cc1 (stereo not drawn)	8.4	x	4.7	x	3.1	1541	x	x	x
CC(C)N(C(=O)CS(=O)(=O)c1ccc(Cl)c(Cl)c1)C(C)C	-1.6	1717	-2.4	1633	-1.9	1487	x	x	x
CCOc1ccc(N(CC(=O)NN=C2CCCC2)S(C)(=O)=O)cc1	-3.8	1614	-3.8	1571	1.3	1650	x	x	x
S=c1[nH]ncn2c1cc1oc3ccccc3c12	27.5*	2955*	36.9*	2852*	30.9*	2319*	4.7	-1.8	4.1
CCOc1ccc(/C(O)=C2\C(=O)C(=O)N(c3cc(C)on3)C2c2ccccc2OC)cc1 (stereo not drawn)	41.6*	x	34.0*	x	27.3*	2300*	35.9*	30.9*	21.8
COCCOC(=O)c1c(NC(=O)CN2CCCc3ccccc32)sc(C(N)=O)c1C	-0.4	1812	2.0	1581	6.3	1582	x	x	x
O=C(CSc1c2c(nc3cc(Cl)ccc13)CCCC2)NCc1ccco1	23.1	x	25.6*	x	15.8	2007*	28.6*	21.3*	17.0
S=c1[nH]c(-c2ccc(Cl)cc2)cs1	16.7	2339*	29.6*	2141*	26.7*	1997*	27.1*	19.1	16.9
Cc1nnc(SCC(=O)Nc2ccc(S(=O)(=O)N3CCCC3)cc2)n1N	0.2	x	5.3	x	6.0	1640	x	x	x
